A short description of test [1]: Quantitative High-Throughput drug screen in 47 multiple myeloma cell lines against the NCATS MIPE library collection: H1112_PLB cell viability assay (AID 1918967; further: nearly all actives have a fitted effect of over 30% in size; further: potency means the concentration at half of the fitted maximal effect). The method in brief:
(§1)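 CellTiter-Glo luminescence (ATP) after 48 h compound exposure, 37C/5% CO2; 500 cells/well; MIPE 4.0 approved/investigational drugs pinned in; DMSO = 100%, media only = 0% viability.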

A short description of test [2]: Quantitative High-Throughput drug screen in 47 multiple myeloma cell lines against the NCATS MIPE library collection: Karpas25_ECACC cell viability assay (AID 1918968; further: nearly all actives have a fitted effect of over 35% in size; further: potency means the concentration at half of the fitted maximal effect). An outline of the steps:
as §1

Test [3] is described as follows: Quantitative High-Throughput drug screen in 47 multiple myeloma cell lines against the NCATS MIPE library collection: KMS27_JCRB cell viability assay (AID 1918970). Further: nearly all actives have a fitted effect of over 30% in size. Further: potency means the concentration at half of the fitted maximal effect. The method in brief:
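ATP-based viability (CellTiter-Glo luminescence) is measured in cells treated 48 h with approved and investigational drugs at 37 °C. Controls are DMSO-only wells for full viability and media-only wells for none.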

The nature of test [4]: Quantitative High-Throughput drug screen in 47 multiple myeloma cell lines against the NCATS MIPE library collection: KMS12BM_JCRB cell viability assay (AID 1918971). Further: nearly all actives have a fitted effect of over 35% in size. Further: potency means the concentration at half of the fitted maximal effect. The method in brief: as §1
The nature of test [5]: Quantitative High-Throughput drug screen in 47 multiple myeloma cell lines against the NCATS MIPE library collection: KMS12PE_JCRB cell viability assay (AID 1918972). Further: nearly all actives have a fitted effect of over 30% in size. Further: potency means the concentration at half of the fitted maximal effect. The method in brief: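 Approved and investigational drugs from MIPE 4.0 were added by pin tool to 500 cells per well. After 48 hours at 37C, ATP-based CellTiter-Glo luminescence indicated remaining viability.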

Test [6] in a line: Quantitative High-Throughput drug screen in 47 multiple myeloma cell lines against the NCATS MIPE library collection: NCIH929_DSMZ cell viability assay (AID 1918978). Further: nearly all actives have a fitted effect of over 35% in size. Further: potency means the concentration at half of the fitted maximal effect. An outline of the steps:
(§2)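 MIPE 4.0 approved/investigational drugs; 500 cells/well; 48 h 37 °C humidified 5% CO2; CTG luminescence readout; DMSO = 100%, media = 0% viability.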

Test [7] is described as follows: Quantitative High-Throughput drug screen in 47 multiple myeloma cell lines against the NCATS MIPE library collection: OCIMY1_PLB cell viability assay (AID 1918979). Further: nearly all actives have a fitted effect of over 35% in size. Further: potency means the concentration at half of the fitted maximal effect. The method in brief: as §2
Test [8] can be described thus: Quantitative High-Throughput drug screen in 47 multiple myeloma cell lines against the NCATS MIPE library collection: MM1S_ATCC cell viability assay (AID 1918980). Further: nearly all actives have a fitted effect of over 45% in size. Further: potency means the concentration at half of the fitted maximal effect. An outline of the steps:
as §2

Test [9] can be described thus: Quantitative High-Throughput drug screen in 47 multiple myeloma cell lines against the NCATS MIPE library collection: LP1_DSMZ cell viability assay (AID 1918982). Further: nearly all actives have a fitted effect of over 35% in size. Further: potency means the concentration at half of the fitted maximal effect. An outline of the steps:
as §2

The nature of test [10]: Quantitative High-Throughput drug screen in 47 multiple myeloma cell lines against the NCATS MIPE library collection: KMS28PE_JCRB cell viability assay (AID 1918983). Further: nearly all actives have a fitted effect of over 35% in size. Further: potency means the concentration at half of the fitted maximal effect. An outline of the steps:
as §2

A short description of test [11]: Quantitative High-Throughput drug screen in 47 multiple myeloma cell lines against the NCATS MIPE library collection: KMS26_JCRB cell viability assay (AID 1918975). Further: nearly all actives have a fitted effect of over 45% in size. Further: potency means the concentration at half of the fitted maximal effect. The method in brief:
as §1

Test [12] can be described thus: Quantitative High-Throughput drug screen in 47 multiple myeloma cell lines against the NCATS MIPE library collection: KMS34_JCRB cell viability assay (AID 1918985). Further: nearly all actives have a fitted effect of over 40% in size. Further: potency means the concentration at half of the fitted maximal effect. An outline of the steps: as §2
Test [13] in a line: Quantitative High-Throughput drug screen in 47 multiple myeloma cell lines against the NCATS MIPE library collection: KMS20_JCRB cell viability assay (AID 1918973). Further: nearly all actives have a fitted effect of over 45% in size. Further: potency means the concentration at half of the fitted maximal effect. The method in brief:
as §1

Test [14] is described as follows: Quantitative High-Throughput drug screen in 47 multiple myeloma cell lines against the NCATS MIPE library collection: MM1R_ATCC cell viability assay (AID 1918981). Further: nearly all actives have a fitted effect of over 35% in size. The method in brief: as §2
Test [15] can be described thus: Quantitative High-Throughput drug screen in 47 multiple myeloma cell lines against the NCATS MIPE library collection: L363_DSMZ cell viability assay (AID 1918984). Further: nearly all actives have a fitted effect of over 40% in size. Further: potency means the concentration at half of the fitted maximal effect. An outline of the steps:
as §2

Test [16] in a line: Quantitative High-Throughput drug screen in 47 multiple myeloma cell lines against the NCATS MIPE library collection: OCIMY7_PLB cell viability assay (AID 1918987). Further: nearly all actives have a fitted effect of over 65% in size. Further: potency means the concentration at half of the fitted maximal effect. The method in brief:
as §2

A short description of test [17]: Quantitative High-Throughput drug screen in 47 multiple myeloma cell lines against the NCATS MIPE library collection: MMM1_PLB cell viability assay (AID 1918976). The method in brief:
as §2

Test [18] is described as follows: Quantitative High-Throughput drug screen in 47 multiple myeloma cell lines against the NCATS MIPE library collection: MOLP8_DSMZ cell viability assay (AID 1918977). Further: nearly all actives have a fitted effect of over 45% in size. The method in brief: as §2
Test [19] can be described thus: Quantitative High-Throughput drug screen in 47 multiple myeloma cell lines against the NCATS MIPE library collection: KMS21BM_JCRB cell viability assay (AID 1918974). Further: potency means the concentration at half of the fitted maximal effect. As to conditions: ATP luminescence, 48 h; viability: at 45.8 µM (top of the series). The method in brief:
as §1

For 17 compounds, Potency and viability results are on record in PubChem BioAssay (NCATS).

Records with an inconclusive call do not appear. Active and inactive are the calls of the source. The call rests on the fitted dose curve; in most records, active means well fitted curve in the direction sought with a large enough effect; inconclusive means small, poorly fitted or top-dose-only effect, or another doubt; inactive means no such curve, though single readings can be large; an effect the other way counts as inactive or inconclusive.

In the case of `CCCN1CCO[C@@H]2c3cc(O)ccc3OC[C@@H]21`, the Potency entry in [1], in [2], in test [3], in test [5], in test [6] and in test [7] was “inactive” each time. Also, the Potency result in test [10] is “inactive”. The Potency in [4] is 14.8 µM (active); in test [8], 14.8 µM (active); in test [9], 20.9 µM (active).

As to `C[C@]12CC[C@@H]3[C@@H](CCC4=CC(=O)CC[C@@H]43)[C@@H]1CC[C@@H]2OC(=O)CCc1ccccc1`, the Potency result in test [1] and in test [2] was “inactive” in each case.

For `O=C(NCC1CCOCC1)c1cnc(Nc2ccc(Cl)cc2Cl)nc1C(F)(F)F`, the Potency in test [1] was 5.9 µM (active); in test [2], 4.69 µM (active); in test [6], 4.69 µM (active); in [8], 3.32 µM (active). In addition, the Potency entry in [11], in test [10] and in test [12] was “inactive” each time.

Turning to `C[C@H]1CCCC=CC2C[C@H](O)C[C@@H]2[C@H](O)C=CC(=O)O1` (stereo not given in full), the Potency result in test [1], in test [2], in [4], in test [13], in [11] and in test [6] was “inactive” each time. The Potency result in test [7], in test [14], in test [9], in [15], in test [12] and in test [16] was “inactive” in each case. For the same compound, in test [3], the Potency is 0.001 µM (active).

Consider `Cc1c(C(=O)c2cccc3ccccc23)c2cccc3c2n1[C@H](CN1CCOCC1)CO3`, for which the Potency in test [1] is 23.5 µM (active); in test [2], 14.8 µM (active); in test [4], 18.7 µM (active); in [13] it was 18.7 µM (active); in test [11], 23.5 µM (active); in test [6], 23.5 µM (active). For the same compound, the Potency in [10] is 26.4 µM (active); in test [15], 3.72 µM (active); in test [12], 23.5 µM (active); in test [16], 13.2 µM (active).

As for `CCNC(=O)C[C@@H]1N=C(c2ccc(Cl)cc2)c2cc(OC)ccc2-n2c(C)nnc21`, the Potency in [1] is 0.743 µM (active); in [2], 2.09 µM (active); in test [3], 0.469 µM (active); in test [4], 0.235 µM (active); in [11], 0.0935 µM (active); in test [17], 0.209 µM (active). Further, the Potency in [7] was 1.05 µM (active); in test [8], 1.05 µM (active); in test [10] it was 0.264 µM (active); in test [16] it was 2.64 µM (active).

With `c1ccc(CCCN2CCN(CCOC(c3ccccc3)c3ccccc3)CC2)cc1`, the Potency in test [1] is 26.4 µM (active); in [2] it was 10.5 µM (active); in [4], 20.9 µM (active); in test [13], 13.2 µM (active); in [11], 26.4 µM (active); in test [6], 23.5 µM (active). Also, the Potency in test [7] was 23.5 µM (active); in test [9], 20.9 µM (active); in test [12] it was 26.4 µM (active). Besides, the Potency result in test [3] and in test [15] was “inactive” in each case.

Consider `O=C(O)CNC(=O)c1c(O)c2ccccc2n(Cc2ccccc2)c1=O`, for which the Potency entry in test [1], in test [2], in test [3], in test [4], in [11] and in test [6] was “inactive” each time. The Potency result in test [14], in [9], in [15] and in test [12] was “inactive” in each case.

In the case of `CC[C@@H](C(N)=O)N1CCCC1=O`, the Potency result in test [1], in [2], in test [5], in test [13], in [18] and in test [7] was “inactive” throughout. In addition, the Potency result in test [9] is “inactive”.

In the case of `C[C@]12Cc3cn[nH]c3C[C@@H]1CC[C@@H]1[C@H]2CC[C@@]2(C)[C@H]1CC[C@]2(C)O`, the Potency result in test [1], in test [2], in test [5], in test [13], in test [6] and in test [7] was “inactive” each time. In addition, the Potency entry in test [8], in test [12] and in [16] was “inactive” in each case. In addition, the Potency in test [4] is 16.6 µM (active).

With `C[C@]12CC[C@H]3[C@@H](CCC4=CC(=O)CC[C@@]43C)[C@H]1CC[C@H]2O`, the Potency result in test [1], in test [2], in test [3], in test [13], in [6] and in [10] was “inactive” throughout. In addition, the Potency result in test [12] and in test [16] was “inactive” each time.

On to `CC(C)(O)C(=O)Nc1ccc([N+](=O)[O-])c(C(F)(F)F)c1`, for which the Potency in test [1] was 9.35 µM (active); in test [2], 9.35 µM (active); in [3] it was 14.8 µM (active); in [6] it was 5.26 µM (active); in [8], 9.35 µM (active); in test [16], 7.43 µM (active). The Potency result in [18], in test [14], in test [10] and in test [12] was “inactive” each time.

With `O=[N+]([O-])c1ncc[nH]1`, the Potency entry in test [1], in [3], in test [5], in [13], in test [19] and in test [11] was “inactive” throughout. Also, the Potency entry in test [6], in [14] and in [9] was “inactive” each time. In addition, the Potency in test [4] is 16.6 µM (active); in [10] it was 0.105 µM (active).

Regarding `CC(C)N[C@@H]1CCn2c(=O)[nH]c3cccc(c32)[C@@H]1O`, the Potency in test [1] is 7.43 µM (active); in [2] it was 0.187 µM (active); in test [3] it was 0.833 µM (active); in test [5], 6.62 µM (active); in test [13], 10.5 µM (active); in test [19] it was 0.833 µM (active). The Potency was 26.4 µM (active) in [11]; 9.35 µM (active) in [6]; 20.9 µM (active) in test [10]; 3.32 µM (active) in test [15]; 10.5 µM (active) in test [12].

As to `CC(=O)OCC1=C(C(=O)O)N2C(=O)[C@@H](N)[C@@H]2SC1`, the Potency result in test [1], in test [2], in test [6], in test [7] and in [10] was “inactive” in each case. For the same compound, the Potency in test [3] is 7.43 µM (active).

The term viability denotes the share of living cells, or the viability signal relative to a control. With `CC(=Cc1csc(C)n1)[C@@H]1C[C@H]2O[C@]2(C)CCC[C@H](C)[C@@H](O)[C@@H](C)C(=O)C(C)(C)[C@@H](O)CC(=O)O1`, the Potency result in test [1], in test [2], in test [4], in test [6], in test [8] and in [9] was “inactive” in each case. Besides, the Potency result in [12] and in test [16] was “inactive” throughout. For the same compound, the viability in test [19] was 80.2% (active).

Regarding `C[C@@H]1[C@H](O)[C@@H](C)C=CC=CCCC=CC=CC=CC=C[C@H](O[C@H]2O[C@@H](C)[C@H](O)[C@@H](N)[C@@H]2O)CC2O[C@](O)(C[C@@H](O)[C@H](O)CC[C@@H](O)C[C@@H](O)C[C@@H](O)CC(=O)O[C@H]1C)C[C@H](O)[C@H]2C(=O)O`, the Potency entry in test [1], in test [2], in [3], in test [5], in test [11] and in test [6] was “inactive” in each case. Also, the Potency entry in [14], in test [9], in test [10] and in test [12] was “inactive” each time.
